The results in this text go back to PubChem BioAssay (EPA / NIEHS).

For one assay, the system named is DIO1 (gene 1733). The assay is described as follows: CCTE_GLTED_hDIO1: CCTE's human Deiodinase 1 (DIO1) Inhibition Assay, Great Lakes Toxicology and Ecology Division (GLTED) Lab (AID 2283987).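 Also: isolated human DIO1 enzyme in a cell-free setup rather than cells; enzyme activity read as free iodide liberated from substrate via Sandell-Kolthoff colorimetry.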 The essentials: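 Cell-free human DIO1 enzyme was incubated with test chemical for 3 h, and iodide released from substrate was measured by Sandell-Kolthoff absorbance. Loss of signal versus DMSO baseline indicated inhibition; plates were run in triplicate.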

The subject of another assay is DIO2 (gene 1734). Briefly: CCTE_GLTED_hDIO2: CCTE's human Deiodinase 2 (DIO2) Inhibition Assay, Great Lakes Toxicology and Ecology Division (GLTED) Lab (AID 2284050). The gist of the method: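 Cell-free human DIO2 enzyme was incubated with test chemical for 3 h; iodide liberated from substrate was then quantified by the Sandell-Kolthoff reaction (absorbance), run in triplicate. Loss of signal versus DMSO baseline indicated inhibition.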

A further assay relates to DIO3 (gene 1735). The assay is described as follows: CCTE_GLTED_hDIO3: CCTE's human Deiodinase 3 (DIO3) Inhibition Assay, Great Lakes Toxicology and Ecology Division (GLTED) Lab (AID 2284055).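 Also: potency is for inhibition seen as loss of released iodide signal.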 The gist of the method: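 Cell-free assay with human DIO3 enzyme produced by adenovirus expression; enzyme incubated with test chemical for 3 hours. Liberated iodide then measured by Sandell-Kolthoff absorbance; loss of signal versus DMSO baseline indicates inhibition, run in triplicate.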

A further assay addresses PGR (gene 5241) (UniProt P06401). Briefly: NVS_NR_hPR: NovaScreen (NVS) Nuclear Receptor Binding Assay for human Progestron Receptor (PR) (AID 2283360).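 Also: active means loss of bound radioligand signal versus DMSO baseline.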 The essentials: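 Radioligand competition binding on receptor extracted from T47D cells, read by scintillation counting 18 h after dosing. Loss of signal versus DMSO; primary screen in duplicate at 25 uM, actives followed in concentration series.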

Assay [1] in a line: CEETOX_H295R_ANDR: CeeTox H295R High-throughput Steroidogenesis Assay for Androstenedione (ANDR) (AID 2283436; active = hit-call score of the fitted dose curve at least 0.9, where 1 is the maximum; inactive = score below 0.9). As to conditions: actives raise or lower the signal. The essentials:
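H295R human adrenal cells (passages ≤10) were exposed to test chemicals for 48 h; androstenedione in medium was MTBE-extracted and quantified by HPLC-MS/MS against a 7-point standard curve. Bidirectional fitting used DMSO as baseline.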

Assay [2] can be described thus: CEETOX_H295R_TESTO: CeeTox H295R High-throughput Steroidogenesis Assay for Testosterone (TESTO) (AID 2283457; active = hit-call score of the fitted dose curve at least 0.9, where 1 is the maximum; inactive = score below 0.9;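 as to AC50: cells exposed to chemicals for 48 h before medium collection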). As to conditions: actives raise or lower the signal. The gist of the method: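 H295R human adrenal cells in DMEM/F12 with ITS+ and Nu-Serum, exposed to chemicals for 48 h. Testosterone in medium measured by MTBE extraction, reverse-phase HPLC-MS/MS; bidirectional fit versus DMSO baseline. MTT viability checked in same wells.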

Assay [3] is described as follows: Tanguay_ZF_120hpf_PE_legacy: (Legacy) Oregon State University Tanguay Lab 120 Hour Post-fertilization zebrafish Assay for Pericardial Edema (AID 2283640). The essentials:
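Tropical 5D wild-type zebrafish embryos were exposed statically to 120 hpf at 28C, sealed and foil-covered, in 0.64% DMSO final. Pericardial edema was scored present/absent by brightfield microscopy; dead embryos were not scored.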

The nature of assay [4]: Tanguay_ZF_120hpf_BRAI_legacy: (Legacy) Oregon State University Tanguay Lab 120 Hour Post-fertilization zebrafish Assay for Brain Malformation (AID 2283641). The essentials:
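Tropical 5D wild-type zebrafish embryos were exposed statically in sealed, foil-covered plates at 28C until 120 hpf, with 0.64% (vol/vol) final DMSO. Brain malformation was scored present/absent by brightfield microscopy, relative to DMSO baseline.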

The nature of assay [5]: Tanguay_ZF_120hpf_SOMI_legacy: (Legacy) Oregon State University Tanguay Lab 120 Hour Post-fertilization zebrafish Assay for Somite Malformation (AID 2283647). The essentials:
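Tropical 5D wild-type zebrafish embryos, dechorionated with pronase at 4 hpf, were placed singly at 6 hpf and statically exposed until 120 hpf at 28C in 0.64% DMSO. Somite malformation was scored present/absent by brightfield microscopy versus DMSO.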

The nature of assay [6]: Tanguay_ZF_120hpf_PFIN_legacy: (Legacy) Oregon State University Tanguay Lab 120 Hour Post-fertilization zebrafish Assay for Pectoral Fin Malformation (AID 2283648).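 Also: each larva judged yes or no for fin defect by brightfield with dead larvae skipped.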 The essentials: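 Tropical 5D wild-type embryos, dechorionated with pronase at 4 hpf, were placed singly in wells at 6 hpf and statically exposed until 120 hpf at 28C, sealed and dark, with 0.64% (vol/vol) final DMSO; pectoral fin malformation scored present/absent.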

Assay [7] is described as follows: Tanguay_ZF_120hpf_CFIN_legacy: (Legacy) Oregon State University Tanguay Lab 120 Hour Post-fertilization zebrafish Assay for Caudal Fin Malformation (AID 2283649). The essentials: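 Tropical 5D wild-type embryos, dechorionated with pronase at 4 hpf, were placed singly in wells at 6 hpf and statically exposed to compound at 28C until 120 hpf (0.64% DMSO). Caudal fin malformation was scored present/absent by brightfield microscopy.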

The nature of assay [8]: Tanguay_ZF_120hpf_SWIM_legacy: (Legacy) Oregon State University Tanguay Lab 120 Hour Post-fertilization zebrafish Assay for Swim Bladder Malformation (AID 2283654).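 Also: swim bladder malformation in each larva scored yes or no under brightfield.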 The essentials: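 Dechorionated Tropical 5D wild-type embryos, placed singly from 6 hpf, were statically exposed at 28C to 120 hpf with 0.64% DMSO final; swim bladder malformation was scored present/absent by brightfield microscopy, gain of signal relative to DMSO controls.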

Assay [9] can be described thus: Tanguay_ZF_120hpf_TRUN_legacy: (Legacy) Oregon State University Tanguay Lab 120 Hour Post-fertilization zebrafish Assay for Truncated Body (AID 2283655). The essentials:
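Tropical 5D wild-type embryos, dechorionated with pronase at 4 hpf, were placed singly in wells at 6 hpf and statically exposed at 28C until 120 hpf, final DMSO 0.64%. Truncated body was scored present/absent by brightfield microscopy.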

Assay [10] can be described thus: Tanguay_ZF_120hpf_NC_legacy: (Legacy) Oregon State University Tanguay Lab 120 Hour Post-fertilization zebrafish Assay for Notochord and Tail Malformation (AID 2283656). The essentials:
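Dechorionated 5D zebrafish, 1/well from 6 hpf; static exposure to 120 hpf, 28C, sealed, dark; final DMSO 0.64% v/v. NC scored binary (present/absent); dead embryos not scored. Fit vs DMSO baseline, gain direction.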

Assay [11] is described as follows: Tanguay_ZF_120hpf_TR_legacy: (Legacy) Oregon State University Tanguay Lab 120 Hour Post-fertilization zebrafish Assay for Touch Response (AID 2283667). The gist of the method: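 Tropical 5D wild-type zebrafish embryos were exposed statically in sealed, foil-covered plates at 28C until 120 hpf, with 0.64% (vol/vol) final DMSO. Touch response was scored as present or absent; embryos that died were not scored.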

A short description of assay [12]: Tanguay_ZF_120hpf_ActivityScore_legacy: (Legacy) Oregon State University Tanguay Lab 120 Hour Post-fertilization zebrafish Assay Score for Activity (AID 2283742). The essentials: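 Tropical 5D wild-type zebrafish embryos, dechorionated with pronase at 4 hpf, were exposed singly from 6 hpf to 120 hpf statically at 28C in 0.64% DMSO. Malformations and mortality were scored as binary by brightfield, with the activity score combining 18 morphology components.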

In assay [13] the test system is rat Monoamine Oxidase, MAO-A, Central (MAOAC), gene 29253. The assay is described as follows: NVS_ENZ_rMAOAC: NovaScreen (NVS) Enzymatic Assay for rat Monoamine Oxidase, MAO-A, Central (MAOAC) (AID 2283243).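 Also: potency refers to inhibition seen as signal drop below DMSO baseline.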 The gist of the method:
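Rat brain tissue extract served as the cell-free enzyme source; activity was measured by radiometric scintillation counting 1.5 hours after compound addition. Loss of signal relative to DMSO baseline indicated inhibition; primary screen at 25 uM in duplicate.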

The subject of assay [14] is guinea pig Dopamine Transporter (DAT), gene 100714898. Briefly: NVS_TR_gDAT: NovaScreen (NVS) Transporter Assay for guinea pig Dopamine Transporter (DAT) (AID 2283369).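 Also: active compounds lower bound radioligand signal relative to DMSO.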 The essentials: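 Guinea pig striatal membranes; radioligand displacement measured by filter-based scintillation counting 2 h after dosing. Initial duplicate screen at 25 uM, then concentration-response up to 50 uM for hits; loss of signal versus DMSO baseline.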

Assay [15] deals with human CYP19A1, CYP19A1 (gene 1588) (UniProt P11511). The assay is described as follows: NVS_ADME_hCYP19A1: NovaScreen (NVS) CYP450-related Enzyme Activity (ADME) Assay for human CYP19A1 (AID 2283098).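 As to AC50: potency for inhibitors seen as loss of fluorescent enzyme signal.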 The essentials:
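Cell-free enzyme assay with recombinant protein and a specific fluorogenic substrate, read by fluorescence intensity 0.5 h after dosing. Primary screen ran in duplicate at 10 uM; actives were retested in concentration series. Loss of signal versus acetonitrile baseline.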

Assay [16] concerns the target human Esterase Plasma (ES), BCHE (gene 590) (UniProt P06276). Briefly: NVS_ENZ_hES: NovaScreen (NVS) Enzymatic Assay for human Esterase Plasma (ES) (AID 2283157). The essentials: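 Cell-free enzyme assay using esterase extracted from human plasma; colorimetric absorbance read 0.25 hour after dosing. Single-concentration duplicate screen at 25 uM, then concentration-response up to 50 uM; loss of signal scored against DMSO baseline.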

Records with an inconclusive call do not appear. Calls of active or inactive are those of the source. The calls were made as follows, unless noted: active = hit-call score of the fitted dose curve at least 0.9, where 1 is the maximum; inconclusive = response in the unintended direction; inactive = score below 0.9.

Chain of human CYP19A1, CYP19A1 (gene 1588) (P11511 whole entry, looked up): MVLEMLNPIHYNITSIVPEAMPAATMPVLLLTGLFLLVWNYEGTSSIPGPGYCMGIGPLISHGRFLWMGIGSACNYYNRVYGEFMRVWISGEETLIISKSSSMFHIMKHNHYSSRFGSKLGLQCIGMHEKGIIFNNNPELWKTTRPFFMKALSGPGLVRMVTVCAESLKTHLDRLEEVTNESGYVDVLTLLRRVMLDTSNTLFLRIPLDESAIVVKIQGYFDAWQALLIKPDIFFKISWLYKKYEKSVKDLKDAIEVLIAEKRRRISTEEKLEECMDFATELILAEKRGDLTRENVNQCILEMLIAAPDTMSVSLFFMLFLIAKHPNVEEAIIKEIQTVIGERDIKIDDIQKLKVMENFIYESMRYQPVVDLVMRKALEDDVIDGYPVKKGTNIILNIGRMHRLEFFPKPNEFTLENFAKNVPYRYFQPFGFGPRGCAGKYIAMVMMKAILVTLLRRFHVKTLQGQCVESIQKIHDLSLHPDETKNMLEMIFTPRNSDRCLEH
Chain of human Esterase Plasma (ES), BCHE (gene 590) (P06276 whole entry, looked up): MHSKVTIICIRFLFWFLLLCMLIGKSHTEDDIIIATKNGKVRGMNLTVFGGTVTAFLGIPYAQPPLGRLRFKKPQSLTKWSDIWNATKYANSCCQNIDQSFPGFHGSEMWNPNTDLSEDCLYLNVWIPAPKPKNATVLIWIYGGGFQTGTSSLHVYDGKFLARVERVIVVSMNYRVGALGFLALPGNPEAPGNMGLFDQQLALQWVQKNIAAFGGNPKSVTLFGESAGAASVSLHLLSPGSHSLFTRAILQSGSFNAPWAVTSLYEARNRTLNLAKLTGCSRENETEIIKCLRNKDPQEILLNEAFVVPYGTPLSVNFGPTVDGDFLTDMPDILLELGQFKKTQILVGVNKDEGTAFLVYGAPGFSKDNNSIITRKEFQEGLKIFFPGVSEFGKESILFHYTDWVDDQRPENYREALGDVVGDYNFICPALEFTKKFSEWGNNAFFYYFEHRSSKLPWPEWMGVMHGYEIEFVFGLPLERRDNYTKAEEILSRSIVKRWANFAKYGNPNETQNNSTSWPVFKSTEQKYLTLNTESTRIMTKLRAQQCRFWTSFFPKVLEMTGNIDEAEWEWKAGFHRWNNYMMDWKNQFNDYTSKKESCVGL
Chain of PGR (gene 5241) (P06401 whole entry, looked up): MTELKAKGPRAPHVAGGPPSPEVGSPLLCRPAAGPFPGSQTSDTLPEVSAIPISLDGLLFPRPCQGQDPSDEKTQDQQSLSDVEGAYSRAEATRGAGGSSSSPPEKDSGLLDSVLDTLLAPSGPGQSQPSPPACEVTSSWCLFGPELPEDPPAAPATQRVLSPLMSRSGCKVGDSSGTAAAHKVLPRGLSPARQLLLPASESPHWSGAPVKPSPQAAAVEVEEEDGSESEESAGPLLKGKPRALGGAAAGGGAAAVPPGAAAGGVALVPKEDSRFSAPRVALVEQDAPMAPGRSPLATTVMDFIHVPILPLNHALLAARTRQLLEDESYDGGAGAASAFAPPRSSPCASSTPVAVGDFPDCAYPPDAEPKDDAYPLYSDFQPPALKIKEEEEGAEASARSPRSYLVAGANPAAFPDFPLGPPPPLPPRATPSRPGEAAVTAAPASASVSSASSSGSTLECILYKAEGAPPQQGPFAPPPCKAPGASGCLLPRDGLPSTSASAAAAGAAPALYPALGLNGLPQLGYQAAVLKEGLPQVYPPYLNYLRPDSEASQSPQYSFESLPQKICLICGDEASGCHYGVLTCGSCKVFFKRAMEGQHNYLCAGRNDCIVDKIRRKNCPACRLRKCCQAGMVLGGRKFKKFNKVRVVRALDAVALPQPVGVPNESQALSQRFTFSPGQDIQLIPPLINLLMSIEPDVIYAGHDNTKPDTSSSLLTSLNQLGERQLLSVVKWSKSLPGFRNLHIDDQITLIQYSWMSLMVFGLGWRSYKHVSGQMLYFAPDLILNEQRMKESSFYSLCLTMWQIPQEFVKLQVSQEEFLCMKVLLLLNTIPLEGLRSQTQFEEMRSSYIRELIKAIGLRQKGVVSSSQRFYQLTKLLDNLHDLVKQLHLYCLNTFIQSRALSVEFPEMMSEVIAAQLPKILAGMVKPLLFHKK

With `C=CC(=O)OCC(CC)CCCC` (centres undefined), the AC50 was 19.4 µM (active) in the assay with DIO1 (gene 1733), 23.8 µM (active) with DIO2 (gene 1734) and 47 µM (active) with DIO3 (gene 1735).

On to `C=COCCCl`, for which, in the assay with PGR (gene 5241), the result was inactive.

As to `O=CNC(N1CCN(C(NC=O)C(Cl)(Cl)Cl)CC1)C(Cl)(Cl)Cl` (centres undefined), the AC50 in assay [1] was 50 µM (active). In addition, in assay [2], the result was inactive.

`N#CCCCCC#N`: the outcome in assay [3], in assay [4], in [5], in assay [6], in [7] and in [8] was inactive. In addition, the outcome in [9], in [10], in [11] and in assay [12] was inactive.

Consider `CNC(=O)Oc1cc(C)c(SC)c(C)c1`, for which the AC50 in assay [13] is 14 µM (active); in [14], 25 µM (active); in assay [1], 37.7 µM (active); in assay [2] it was 36 µM (active).

For the compound `CC1(C)[C@H](C(=O)O[C@H](C#N)c2cccc(Oc3ccccc3)c2)[C@@H]1C=C(Br)Br`, the result in assay [15] was inactive.

For `O=[N+]([O-])c1ccc(Cl)cc1`, the result in assay [3], in [4], in assay [5], in assay [6], in assay [7] and in [8] was inactive. The compound was classed as inactive in assay [9], in assay [10], in assay [11] and in assay [12].

On to `O=C(CCl)c1ccccc1`, for which the compound was called inactive in assay [3], in assay [4], in assay [5], in assay [6], in assay [7] and in assay [8]. In addition, the call in assay [9], in assay [10] and in assay [11] was inactive. Moreover, the AC50 in assay [12] is 1.45 µM (active).

In the case of `CCOP(=O)(OCC)Oc1ccc([N+](=O)[O-])cc1`, the AC50 in assay [15] is 6.54 µM (active).

In the case of `O=S(=O)(c1ccccc1)c1ccccc1`, the AC50 in assay [14] was 19.9 µM (active).

Turning to `COC(C)(C)CCC[C@H](C)C/C=C/C(C)=C/C(=O)OC(C)C`, the AC50 in [16] is 16.5 µM (active).

In the case of `Nc1ccc(-c2ccc(N)c(N)c2)cc1N`, the values for the concentration at half-maximal activity (AC50) in [16] and in [13] were 29.1 µM (active) and 14.1 µM (active), respectively.

For the compound `COC(=O)COc1ccc(Cl)cc1Cl`, the half-maximal activity concentration (AC50) in [13] is 13.7 µM (active).

Turning to `CC(C)CCCCCCCOP(=O)(Oc1ccccc1)Oc1ccccc1`, the AC50 in [14] is 12.2 µM (active).

On to `CC1OC(C)OC(C)O1` (centres undefined), for which the compound was classed as inactive in [16].

As to `CCCCCCCCCCCCCCCC[N+](C)(C)C`, the AC50 was 13.5 µM (active) in the assay with DIO1 (gene 1733), 19.8 µM (active) in the assay on DIO2 (gene 1734) and 1.56 µM (active) in the assay on DIO3 (gene 1735).

With `ClC1=C(Cl)[C@]2(Cl)[C@@H]3[C@@H](Cl)[C@H](Cl)C[C@@H]3[C@@]1(Cl)C2(Cl)Cl`, the compound was classed as inactive with PGR (gene 5241).

With `CCC(=O)c1ccc(Cl)cc1`, in [15], the compound was called inactive.

By AC50 is commonly meant the midpoint of the concentration-response curve, whichever way the signal moves.
